Measurements: the supplement of paper PMC8728848
Shown is part of a subset that was picked to be rich in the strongest signals.

Tests used:
Assay in all cases: glycan array binding signal (z-score within array); higher = stronger binding
Details in all cases: glycan notation: IUPAC condensed, linker removed
[1] = system: Fuc(a1-2)[GalNAc(a1-3)]Gal(b1-3)GlcNAc(b1-2)Man(a1-3)[Fuc(a1-2)[GalNAc(a1-3)]Gal(b1-3)GlcNAc(b1-2)Man(a1-6)]Man(b1-4)GlcNAc(b1-4)GlcNAc
Outline: (§1)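 From the Consortium for Functional Glycomics database, 3228 arrays were curated, keeping only those whose protein sequence was available. Binding is given as a within-array Z-score averaged across arrays sharing a protein sequence and across linkers. Negative Z-scores can be read as non-binding.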

[2] = system: Fuc(a1-2)[GalNAc(a1-3)]Gal(b1-4)GlcNAc(b1-2)Man
Outline: as §1

[3] = system: Fuc(a1-2)[GalNAc(a1-3)]Gal(b1-4)GlcNAc(b1-6)GalNAc
Outline: as §1

[4] = system: Fuc(a1-2)[GalNAc(a1-3)]Gal(b1-3)GlcNAc(b1-3)GalNAc
Outline: as §1

[5] = system: Fuc(a1-2)[GalNAc(a1-3)]Gal(b1-4)GlcNAc(b1-2)Man(a1-3)[Fuc(a1-2)[GalNAc(a1-3)]Gal(b1-4)GlcNAc(b1-2)Man(a1-6)]Man(b1-4)GlcNAc(b1-4)GlcNAc
Outline: as §1

[6] = system: Fuc(a1-2)[GalNAc(a1-3)]Gal(b1-4)GlcNAc(b1-3)Gal(b1-4)GlcNAc(b1-3)Gal(b1-4)GlcNAc
Outline: as §1

[7] = system: Fuc(a1-2)[GalNAc(a1-3)]Gal(b1-3)GlcNAc(b1-6)GalNAc
Outline: as §1

[8] = system: Fuc(a1-2)[GalNAc(a1-3)]Gal(b1-4)GlcNAc(b1-3)Gal(b1-4)GlcNAc
Outline: as §1

[9] = system: Fuc(a1-2)[GalNAc(a1-3)]Gal(b1-4)GlcNAc(b1-3)GalNAc
Outline: as §1

[10] = system: Fuc(a1-2)[GalNAc(a1-3)]Gal(b1-3)GlcNAc
Outline: as §1

Chain of PILRb (Mus musculus), Q2YSF2 (Q2YSF2 entry or part of it): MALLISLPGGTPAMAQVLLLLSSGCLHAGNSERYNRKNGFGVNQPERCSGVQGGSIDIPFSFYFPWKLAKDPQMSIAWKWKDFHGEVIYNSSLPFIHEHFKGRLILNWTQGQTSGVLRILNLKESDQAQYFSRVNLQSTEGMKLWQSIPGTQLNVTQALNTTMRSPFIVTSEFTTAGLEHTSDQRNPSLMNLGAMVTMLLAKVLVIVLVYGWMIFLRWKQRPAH
Chain of CHI3L1 (Homo sapiens), P36222 (P36222 whole entry): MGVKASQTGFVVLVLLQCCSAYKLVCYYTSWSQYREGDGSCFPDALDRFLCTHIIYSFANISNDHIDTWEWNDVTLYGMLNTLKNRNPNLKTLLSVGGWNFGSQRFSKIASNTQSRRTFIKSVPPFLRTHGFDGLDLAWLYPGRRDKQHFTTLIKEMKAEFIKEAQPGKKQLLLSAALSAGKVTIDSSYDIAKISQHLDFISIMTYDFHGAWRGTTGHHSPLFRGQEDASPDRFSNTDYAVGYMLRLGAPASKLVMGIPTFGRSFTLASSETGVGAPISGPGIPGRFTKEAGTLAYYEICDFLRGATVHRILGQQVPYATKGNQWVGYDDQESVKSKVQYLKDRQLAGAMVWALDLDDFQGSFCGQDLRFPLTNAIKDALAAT
Chain of 6RG (Lolium perenne), B9U140 (B9U140 entry or part of it): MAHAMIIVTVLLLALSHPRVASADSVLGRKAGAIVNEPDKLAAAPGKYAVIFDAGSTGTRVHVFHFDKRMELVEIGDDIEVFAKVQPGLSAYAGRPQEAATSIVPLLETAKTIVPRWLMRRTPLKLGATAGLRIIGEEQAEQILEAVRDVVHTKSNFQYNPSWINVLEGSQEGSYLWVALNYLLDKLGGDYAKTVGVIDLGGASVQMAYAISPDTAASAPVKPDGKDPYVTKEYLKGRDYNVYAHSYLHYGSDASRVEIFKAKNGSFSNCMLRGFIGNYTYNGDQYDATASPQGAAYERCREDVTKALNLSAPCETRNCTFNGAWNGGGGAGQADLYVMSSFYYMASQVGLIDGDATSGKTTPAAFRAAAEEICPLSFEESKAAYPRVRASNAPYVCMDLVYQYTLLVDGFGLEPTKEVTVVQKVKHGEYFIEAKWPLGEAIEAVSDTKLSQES
Chain of Aggrecan (Rattus norvegicus), NP_071526 (chain, as listed by the source): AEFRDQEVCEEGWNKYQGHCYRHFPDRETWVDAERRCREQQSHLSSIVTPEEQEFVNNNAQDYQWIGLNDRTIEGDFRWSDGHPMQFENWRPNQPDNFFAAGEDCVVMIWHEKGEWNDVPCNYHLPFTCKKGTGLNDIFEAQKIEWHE
Chain of Avaren (Actinomycete K97) (chain, as listed by the source): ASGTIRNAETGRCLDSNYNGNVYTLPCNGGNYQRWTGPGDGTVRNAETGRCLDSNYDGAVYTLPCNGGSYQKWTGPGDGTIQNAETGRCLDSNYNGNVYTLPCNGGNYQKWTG

MpAFP RI GFP (Marinomonas primoryensis)
glycan array binding signal (z-score) [1]: -0.022
glycan array binding signal (z-score) [2]: -0.489
glycan array binding signal (z-score) [3]: -0.439

Aggrecan (Rattus norvegicus), NP_071526
glycan array binding signal (z-score) [1]: -0.131

PILRb (Mus musculus), Q2YSF2
glycan array binding signal (z-score) [4]: 1.35
glycan array binding signal (z-score) [5]: -0.328
glycan array binding signal (z-score) [6]: -0.069

Avaren (Actinomycete K97)
glycan array binding signal (z-score) [7]: -0.139

CHI3L1 (Homo sapiens), P36222
glycan array binding signal (z-score) [7]: -0.064
glycan array binding signal (z-score) [8]: -0.12
glycan array binding signal (z-score) [9]: -0.124

6RG (Lolium perenne), B9U140
glycan array binding signal (z-score) [10]: -0.169

Siglec-8 (Homo sapiens), Q9NYZ4
glycan array binding signal (z-score) ([8]; mutation: R125K): -0.346
glycan array binding signal (z-score) ([3]; mutation: R125K): -0.119
